# Data from PubChem BioAssay (NCATS).
# Results filed as inconclusive are left out. Values without a mark were called inactive. The call rests on the fitted dose curve; in most records, active means well fitted curve in either direction with a large enough effect (not every such curve was filed as active); inconclusive means small, poorly fitted or top-dose-only effect, or another doubt; inactive means flat fitted curve, though single readings scatter.
# Assay: AP1 Signaling Pathway (AID 357);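 further: ME-180 reporter cells stimulated with EGF at its EC50 level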
# Conditions: ME-180 (cervical carcinoma) AP-1-bla reporter, EGF-induced, beta-lactamase ratio, 5 h; at 17.2 µM (top of the series) unless noted
# Summary of the method: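 AP-1-bla ME-180 cells, Opti-MEM + 0.5% dialyzed FBS, plated overnight 37 °C. Cpd titration + EC50 EGF, 5 h 37 °C. CCF4 2.5 h RT; ex 405, em 460/530 ratio → %activity, AC50.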
# On the % scale 0 is the no-effect control and ±100 the full control effect.
row,SMILES,"activity change, negative = inhibition"
1,O=C1CCC(=O)N1c1nc2nc(-c3ccccc3)cc(-c3ccccc3)n2n1,-12.9%
2,N#CCCN(C(=O)c1ccco1)c1ccccc1,-22.8%
3,Cn1c(=O)c2c(nc(Br)n2Cc2ccc3ccccc3c2)n(C)c1=O,-1.43%
4,Cc1c(NS(=O)(=O)c2cccc3nsnc23)c(=O)n(-c2ccccc2)n1C,16.3%
5,Cc1[nH]nc(-c2ccc(O)cc2O)c1Oc1ccccc1,-8.71%
6,Nc1nnnn1/N=C/c1cccc(Oc2ccccc2)c1,-4.47%
7,O=C(O)C(O)c1ccco1 (stereo unspecified),-5.38%
8,COc1ccccc1-n1c(=O)c2c3c(sc2n2c(SC)nnc12)CCC3,6.29%
9,O=S1(=O)C[C@@H](N2CCOCC2)[C@H](N2CCOCC2)C1,-10.3%
10,COC(=O)c1[nH]c(C)c(/C(O)=C2\C(=O)C(=O)N(CCN3CCOCC3)C2c2cccnc2)c1C (stereo unspecified),0.561%
11,COc1ccc(-n2c(=O)c3c4c(sc3n3c(C)nnc23)CC(C)CC4)cc1 (stereo unspecified),-0.998%
12,Cc1ccc(-c2nnc(OCCN3CCOCC3)c3ccccc23)cc1,-9.96%
13,O=C(Nc1ccccc1C(=O)NCCCn1ccnc1)c1ccccc1,1.7%
14,CCn1c(SC(C)C(=O)O)nc2sc3c(c2c1=O)CCC3 (stereo unspecified),2.76%
15,C=CCOC(=O)C1=C(C)NC(SCC(=O)Nc2ccc(C)c(Cl)c2)=C(C#N)C1c1ccco1 (stereo unspecified),-4.79%
16,O=C(Oc1ccccc1N1C(=O)CCC1=O)c1ccco1,11.4%
